# Source: PubChem BioAssay AID803 (The Scripps Research Institute Molecular Screening Center, 2007)
# Among all 140,000 compounds or so, about 680 (0.49%) were called active. Rule as the data show it: active = activation above about 5% (passing the limit was not always enough); inactive = the rest. The list comes from a sample in which actives are over-represented; it also holds similar structures and randomly drawn compounds.
# Biological target: Galanin receptor type 2 (Homo sapiens) (UniProt O43603)
# Assay: human galanin receptor 2 activators – cell-based, primary screen (AID 803);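 also: 0% = vehicle buffer wells and 100% = reference agonist at full effect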
# Conditions: GALR2-expressing cells, agonist activation read-out; hits give high values; concentration not given here
# Sequence of Galanin receptor type 2 (Homo sapiens) (O43603 whole entry, looked up): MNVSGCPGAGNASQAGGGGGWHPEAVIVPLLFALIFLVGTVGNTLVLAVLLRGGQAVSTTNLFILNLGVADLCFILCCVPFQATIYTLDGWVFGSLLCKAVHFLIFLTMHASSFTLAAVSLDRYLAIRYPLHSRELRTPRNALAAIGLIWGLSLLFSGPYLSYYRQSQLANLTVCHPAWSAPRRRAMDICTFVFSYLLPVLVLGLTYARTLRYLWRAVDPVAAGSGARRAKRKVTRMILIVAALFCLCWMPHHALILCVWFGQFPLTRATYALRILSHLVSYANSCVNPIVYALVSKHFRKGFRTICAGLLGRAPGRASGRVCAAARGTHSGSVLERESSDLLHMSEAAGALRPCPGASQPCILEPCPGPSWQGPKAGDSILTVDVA
row,SMILES,activation
1,CN1CCN(C(=S)SCC(=O)Nc2ccc(Cl)cc2C(=O)c2ccccc2)CC1,-0.06% (inactive)
2,COc1c(O)ccc2c1-c1c3c(cc4c1C(C2)N(C)CC4)OCO3 (stereo not given),-1.66% (inactive)
3,CC(=O)c1c(C)n(C(C)C)c2ccc(O)cc12,0.6% (inactive)
4,O=C1NC(=O)N(c2ccc(F)cc2)C(=O)/C1=C/c1ccc2c(c1)CCCN2Cc1ccccc1,-0.69% (inactive)
5,COc1cc(Cn2c(N)c(C(=O)NCc3ccco3)c3nc4ccccc4nc32)cc(OC)c1OC,25% (active)
6,Cc1cccc(N2C(=O)NC(=O)/C(=C\c3cnn(-c4ccccc4)c3)C2=O)c1,34.2% (active)
7,Cc1ccc(-n2c(-c3ccc([N+](=O)[O-])cc3)nc3ccccc3c2=O)cc1,-0.79% (inactive)
8,CCOC(=O)c1c(N)n(CCN2CCOCC2)c2nc3ccccc3nc12,1.16% (inactive)
9,CCOC(=O)c1c(N)n(Cc2ccccc2)c2nc3ccccc3nc12,-0.61% (inactive)
10,CCOP(=O)(OCC)C(NC(=O)c1ccc(C)cc1)C(Cl)(Cl)Cl (stereo not given),-0.73% (inactive)
